# Compounds with a hit are over-represented: about 0.41% of the library has one in this group of screens.
# GAA glycogen mod = GAA glycogen-cleavage inhibition or activation; Potency, µM (titrated, usually from 76.4 µM), inactives show at the top dose activity change, negative = inhibition, most hits filed as inhibitors; 300,000 tested, 0.38% active; P10253; recombinant GAA, glycogen substrate, Amplex Red glucose oxidase fluorescence;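 note: potency is the fitted concentration of half-maximal effect; 0% = full enzyme reaction and -100% = no-enzyme basal signal; the screen sought inhibitors and activators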
#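 Recombinant human alpha-glucosidase (4 nM final) hydrolysed bovine liver glycogen (30 ug) for 40 min at 37 C in pH 5.0 citrate/phosphate with 0.01% Tween-20. Released glucose detected by glucose oxidase/Amplex Red, Ex 573/Em 610 nm. Compounds up to 77 uM; AC50 from Hill fits.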
# aGlu spleen mod = inhibits or activates alpha-glucosidase in human spleen homogenate | P10253 | human spleen homogenate, 4-MU-alpha-glucoside fluorescence | Potency, µM (series often up to 79.9 µM), for inactives: top-dose activity change, negative = inhibition, usual class: inhibitors | 240,000 tested, 0.006% active | AID 2112;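 note: potency is the fitted concentration of half-maximal effect; 0% = enzyme with vehicle and -100% = no enzyme basal signal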
#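 AC50 values come from Hill-equation fits of concentration-response data, normalized to no-enzyme and full-activity controls. Enzyme source: 1 ug human spleen homogenate; 1 mM fluorogenic 4-MU glucoside, pH 5.0 citrate buffer, 37 C, 40 min.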
# N370S GC mod = inhibits or activates N370S mutant glucocerebrosidase. P04062. N370S GC spleen homogenate, 4MU-glucoside fluorescence. Potency, µM (highest dose often 59.4 µM), for the others: at the top dose activity change, negative = inhibition, actives largely listed as inhibitors. 330,000 tested, 0.092% active. AID 2101;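 note: potency is the fitted concentration of half-maximal effect; 0% = full enzyme activity and -100% = no enzyme basal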
# aGal spleen mod = alpha-galactosidase A (human) modulation | Potency, µM (top dose mostly 80 µM), inactives show top-dose activity change, negative = inhibition, usual class: inhibitors | P06280 | 240,000 tested, 0.008% active | human spleen homogenate, 4MU-alpha-Gal fluorescence, 40 min;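 note: potency is the fitted concentration of half-maximal effect; 0% = enzyme with vehicle and -100% = no enzyme basal signal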
#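 qHTS titration in buffer at pH 5.0. Alpha-galactosidase activity in spleen homogenate was measured via 4-methylumbelliferone release from 1 mM fluorogenic substrate after 40 min at 37C and a pH 10 stop. AC50 came from Hill fits of control-normalized data.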
# GLA inh pH 4.5 = alpha-galactosidase A (human) inhibition, pH 4.5 | purified enzyme, 4-MU-alpha-Gal fluorescence, pH 4.5 | activity change, negative = inhibition, % at 105 µM | 230,000 tested, under 10 active;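 note: 0% = full activity with enzyme and -100% = basal without enzyme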
# Target sequence (P06280 whole entry, looked up): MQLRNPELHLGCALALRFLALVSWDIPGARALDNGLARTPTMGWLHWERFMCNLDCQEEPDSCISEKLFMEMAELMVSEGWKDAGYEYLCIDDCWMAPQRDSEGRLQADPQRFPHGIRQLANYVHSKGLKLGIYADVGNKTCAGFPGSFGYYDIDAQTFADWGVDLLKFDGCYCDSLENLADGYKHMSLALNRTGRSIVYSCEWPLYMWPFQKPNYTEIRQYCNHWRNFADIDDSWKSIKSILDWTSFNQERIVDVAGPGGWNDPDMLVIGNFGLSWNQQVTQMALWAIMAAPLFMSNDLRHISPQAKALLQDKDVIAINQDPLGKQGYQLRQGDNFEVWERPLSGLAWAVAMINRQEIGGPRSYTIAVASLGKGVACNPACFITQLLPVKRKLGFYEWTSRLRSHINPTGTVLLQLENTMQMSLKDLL
# GAA inhib = blocks human lysosomal alpha-glucosidase | P10253 | purified human GAA, 4-MU-alpha-glucoside fluorescence | Potency, µM (titrated, usually from 76.9 µM), for inactives: at the highest dose activity change, negative = inhibition, hits mostly inhibitors | 200,000 tested, 0.005% active;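 note: potency is the fitted concentration of half-maximal effect; plate controls were uninhibited enzyme wells for no effect and no-enzyme background for full effect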
#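 Read-out is 4-methylumbelliferone fluorescence (Ex 365/Em 440 nm) after NaOH/glycine stop at pH 10. Enzyme 4 nM, substrate 400 uM, pH 5.0 citrate buffer, 20 min room temperature; AC50 from Hill-equation concentration-response.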
# Active calls of the source: *; ? = inconclusive; / = no result shown; [ ] = remark or other dose. Calls come from the whole dose curve; as a rule, active = well fitted curve in the direction sought with a large enough effect; inconclusive = small, poorly fitted or top-dose-only effect, or another doubt; inactive = no such curve, though single readings can be large; an effect the other way counts as inactive or inconclusive.
SMILES,GAA glycogen mod,aGlu spleen mod,N370S GC mod,aGal spleen mod,GLA inh pH 4.5,GAA inhib
C[C@]12CCC(=O)C=C1CCC1C3CC[C@](O)(C(=O)CO)[C@@]3(C)CC3OC312 (some centres not stated),/,2%,4%,3%,-1,/
COc1cccc(-c2cncnc2NCc2cccc(C)c2)c1,/,5%,-1%,-8%,/,/
Nc1nc(N2CCN(Cc3ccccc3)CC2)n[nH]1,5.6µM*,-4%,-1%,4%,8,7%
CCOC(=O)c1[nH]c2ccc(OC)cc2c1NS(=O)(=O)c1ccc(Cl)s1,6%,8%,-1%,3%,1,1%
Cc1ccc(N(C)C(=O)N2CCN(S(=O)(=O)c3ccc(C)cc3)CC2)cc1,-1%,-28%,1%,-2%,-9,?
O=C(NNc1nc2c(F)cccc2s1)C1COc2ccccc2O1 (configuration not stated),4.4µM*,-2%,4%,-9%,5,-17%
CC(C)(C)c1cc(C(=S)N2CCN(CCO)CC2)cc(C(C)(C)C)c1O,-2%,-15%,18µM*,-13%,-8,-2%
NS(=O)(=O)Nc1ccccc1Br,/,-1%,-2%,8%,/,/
CC(=O)N1CCN(c2ccc(NC(=O)C(c3ccccc3)c3ccccc3)cc2)CC1,-2%[76.3 µM],/,13µM*,/,/,/
Cc1cc(NC2CCCCC2)nc(NCc2ccccc2)n1,1%,5%,18µM*,4%,-6,3%
COc1ccc(NC(=S)N(CCCN2CCOCC2)Cc2cn(C)c3ccccc23)cc1,-24%,-12%,0%,7%,8,-4%
CCOC(=O)N/N=C1/C[C@@H](O)[C@@H](O)[C@@H]2[C@@H]3C(=O)N(Cc4ccccc4)C(=O)[C@H]3CC[C@@H]12,/,-11%[17.4 µM],-3%[12.8 µM],-12%[17.5 µM],/,/
O=C1[C@H]2[C@H]3[C@H](O)[C@H](O)C/C(=N/OC[C@@H](O)COCc4ccco4)[C@@H]3CC[C@@H]2C(=O)N1Cc1ccc2c(c1)OCO2,/,-12%[17.4 µM],-8%[12.8 µM],4%[17.5 µM],/,/
CCOC(=O)c1c(/N=C/c2ccc(O)cc2O)sc2c1CCC2,35µM*,-12%,-15%,-9%,-15,2%
CCC(Cl)CC(Cl)C(Cl)C(Cl)C(Cl)C(C)Cl (configuration not stated),/,2%,30%,-2%,/,/
COc1cc(C2C(C#N)=C(C)NC3=C2C(=O)CC(C)(C)C3)cc(OC)c1O (configuration not stated),12µM*,-2%,-3%,3%,-4,-8%
O=c1c(-c2ccc(F)cc2)nc2cnc(N3CCOCC3)nc2n1Cc1ccc(F)cc1,/,-6%,-1%,-13%,/,/
CCCc1cc(Nc2c(C)n(C)n(-c3ccccc3)c2=O)n2c(nc3ccccc32)c1C#N,14µM*,-2%,-7%,10%,-18,?
O=c1[nH][nH]c(C(F)(F)F)c1C=Nc1ccccc1,4%,-4%,5%,-11%,5,2%
Cc1ccc(-n2c(=O)c3ccc(C(=O)NCc4ccco4)cc3n(Cc3ccccc3Cl)c2=O)cc1,-6%[76.3 µM],/,/,/,/,/
O=C(NCCN1CCOCC1)c1ccc2c(c1)N(Cc1ccccc1F)C(=O)c1ccccc1S2,0%,-12%,10µM*,-4%,-15,-4%
COC(=O)c1cc(NCc2ccccc2F)ccc1N1CCOCC1,?,6%,3%,5%,-10,-1%
COc1cc(/C=C2\NC(=S)N(C)C2=O)ccc1O,10µM*,10%,-19%,-4%,?,?
C[C@H](Cc1ccc(O)c(O)c1)[C@@H](C)Cc1ccc(O)c(O)c1,/,-12%,-2%,11µM*,-2,/
COc1ccc(-c2cnc(NCc3ccc(C)cc3)n2C)cc1,10µM*,/,/,/,/,/
SMILES,GAA glycogen mod,aGlu spleen mod,N370S GC mod,aGal spleen mod,GLA inh pH 4.5,GAA inhib
Cc1ccc(NC(=S)NNC(=O)c2nn(C)cc2Cl)cc1,14µM*,2%,9%,1%,1,5%
CC[C@H](C)[C@H](NC(=O)CNC(=O)[C@H](CC(C)C)NC(=O)[C@H](CC(C)C)NC(=O)[C@H](CCC(N)=O)NC(=O)[C@H](CCC(N)=O)NC(=O)[C@H](CC(=O)O)NC(=O)[C@H](CCCCN)NC(=O)[C@H](CC(C)C)NC(=O)[C@H](Cc1ccc(O)cc1)NC(=O)[C@H](CCCNC(=N)N)NC(=O)[C@H](CCC(=O)O)NC(=O)[C@@H](NC(=O)[C@H](C)NC(=O)[C@H](CC(C)C)NC(=O)[C@@H](NC(=O)[C@@H](N)CCCNC(=N)N)[C@@H](C)CC)C(C)C)C(=O)N[C@@H](Cc1c[nH]c2ccccc12)C(=O)NCC(=O)N[C@@H](CS)C(=O)N[C@@H](CO)C(=O)O,/,6%,0%,2%,/,/
O=C(NNc1c2ccccc2nc2ccccc12)c1ccc(O)cc1,11µM*,1%,5%,3%,-9,7%
CSCC[C@H](NC(=O)[C@H](CO)NC(=O)[C@H](Cc1ccc(O)cc1)NC(=O)[C@@H](N)CO)C(=O)N[C@@H](CCC(=O)O)C(=O)N[C@@H](Cc1cnc[nH]1)C(=O)N[C@@H](Cc1ccccc1)C(=O)N[C@@H](CCCNC(=N)N)C(=O)N[C@@H](Cc1c[nH]c2ccccc12)C(=O)NCC(=O)N[C@@H](CCCCN)C(=O)N1CCC[C@H]1C(=O)N[C@H](C(=O)NCC(=O)N[C@@H](CCCCN)C(=O)N[C@@H](CCCCN)C(=O)N[C@@H](CCCNC(=N)N)C(=O)N[C@@H](CCCNC(=N)N)C(=O)N1CCC[C@H]1C(=O)N[C@H](C(=O)N[C@@H](CCCCN)C(=O)N[C@H](C(=O)N[C@@H](Cc1ccc(O)cc1)C(=O)N1CCC[C@H]1C(=O)O)C(C)C)C(C)C)C(C)C,/,0%,-6%,2%,/,/
CC(C)Sc1ncc(Cl)c(C(=O)N(Cc2ccc(N(C)C)cc2)C2CCS(=O)(=O)C2)n1 (configuration not stated),-18%[76.3 µM],/,/,/,/,/
COC(=O)[C@H](Cc1ccccc1)NC(=O)O[C@@H]1C(=O)c2ccc(OC)cc2O[C@H]1c1cccc(C(F)(F)F)c1,/,5%,6%,-12%,-9,/
CCCCN(CC)CCCNC(=O)Nc1sc2nc3n(c(=O)c2c1C)CCC(C)CC3 (configuration not stated),10µM*,/,/,/,/,/
Cc1ccc(N2C(=O)C3Sc4[nH]c(=O)sc4C(c4ccccc4)C3C2=O)cc1 (configuration not stated),31µM*,1%,11%,1%,5,4%
NNC(=O)c1nc(-c2ccccc2)n2c1CCCCC2,18µM*,-8%,27%,2%,3,3%
Cc1cccc(N/C=C/C(=C(C#N)C#N)N(C)C)c1,1%,-15%,7%,2%,-2,-2%
CC(=O)OCC(NC(=O)C(C)NC(=O)OC(C)(C)C)C1OC(n2ccc(=O)[nH]c2=O)C(OC(C)=O)C1OC(C)=O (configuration not stated),/,6%,1%,-21%,/,/
COc1ccc2[nH]cc(CCNc3nc(-c4ccc(N(C)C)cc4)nc4ccccc34)c2c1,/,2%,?,23%,/,/
COc1ccc(OC)c(NC(=O)NC2(C(F)(F)F)Oc3ccccc3O2)c1,35µM*,2%,7%,-4%,3,0%
O=C1CC(c2nc3ccccc3n2Cc2c(F)cccc2Cl)CN1c1cccc(C(F)(F)F)c1 (configuration not stated),3%[76.3 µM],/,/,/,/,/
Nc1n[nH]c2cc(=O)n(-c3cccc(C(F)(F)F)c3)nc12,32µM*,-19%,9%,3%,-2,-10%

# High-throughput results deposited in PubChem BioAssay by National Center for Advancing Translational Sciences (NCATS).
